Measurements as given in PubChem BioAssay (NCATS).
Records with an inconclusive call do not appear. Calls of active or inactive are those of the source. The call rests on the fitted dose curve; in most records, active means well fitted inhibition curve with a large enough effect; inconclusive means small, poorly fitted or top-dose-only effect; inactive means flat fitted curve, though single readings scatter.

Tested on: Zika virus NS2B-NS3 protease
Assay: Primary screen GU AMC qHTS for Zika virus inhibitors (AID 1347154); further: nearly all actives have a fitted effect of over 70% in size;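 on activity change, negative = inhibition: 0% = no-inhibitor control and -100% = no-enzyme control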
Details: Zika NS2B-NS3 unlinked protease, AMC fluorogenic substrate; series mostly up to 54.1 µM; activity change, negative = inhibition: at the top concentration
In short: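 Unlinked Zika NS2B hydrophilic domain/NS3 protease domain noncovalent complex (25 nM final) in 10 mM Tris-HCl pH 8.0, 0.01% Tween 20, with AMC peptide substrate. Fluorescence (ex 340, em 450 nm) change over 15 min, room temperature; percent inhibition fitted to 4-parameter Hill equation.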
Potency means the concentration at half of the fitted maximal effect.

| Structure (SMILES) | activity change, negative = inhibition | Potency |
| --- | --- | --- |
| CCN[C@@H](C)Cc1cccc(C(F)(F)F)c1 | -3.22% (inactive) |  |
| C[C@]12CC[C@H]3[C@@H](CCC4=CC(=O)CC[C@@H]43)[C@@H]1CC[C@@H]2OC(=O)CCC1CCCCC1 | -11.2% (inactive) |  |
| C[C@]12CCC(=O)C=C1CC[C@@H]1[C@H]3CC[C@](C)(O)[C@@]3(C)CC[C@@H]12 | -2.14% [at 104 µM] (inactive) |  |
| C[C@]12CCC(=O)C=C1CC[C@@H]1[C@@H]2CC[C@]2(C)C(=O)CC[C@@H]12 |  | inactive |
| Clc1ccccc1N1CCNCC1 | 0.141% (inactive) |  |
| COP(=S)(OC)Oc1ccc(S(=O)(=O)N(C)C)cc1 | -1.75% (inactive) |  |
| CC(C)(C)NCC(O)c1cc(Cl)c(N)c(C(F)(F)F)c1 (stereo not drawn) | 6.22% (inactive) |  |
| CCCCCCCCCC(=O)O[C@H]1CC[C@H]2[C@@H]3CCC4=CC(=O)CC[C@@H]4[C@H]3CC[C@]12C | -4.52% (inactive) |  |
| C=CCC1([C@H](C)CCC)C(=O)NC(=O)NC1=O | 0.0325% [at 104 µM] (inactive) |  |
| c1ccc(N2CCNCC2)cc1 | 7.67% (inactive) |  |
| CC(C)c1c(CN(C)C(C)Cc2ccccc2)n(C)n(-c2ccccc2)c1=O (stereo not drawn) | -1.15% (inactive) |  |
| CCN(CC)CCc1c[nH]c2ccccc12 | 1.32% [at 194 µM] (inactive) |  |
| CC[N+]1(CC)CCC(OC(=O)C(O)(c2ccccc2)c2ccccc2)C1 (stereo not drawn) | -1.52% (inactive) |  |
| COc1ccc2c3c1O[C@H]1[C@H](O)CC[C@H]4[C@@H](C2)N(C)CC[C@@]341 | 3.88% [at 104 µM] (inactive) |  |
| Oc1ccc(Cl)cc1 | -0.917% (inactive) |  |
| CC(C)=CC1C(C(=O)OCN2C(=O)C3=C(CCCC3)C2=O)C1(C)C (stereo not drawn) | -8.82% (inactive) |  |
| O=C1c2ccccc2C(=O)C1C(=O)C(c1ccccc1)c1ccccc1 | 0.91% (inactive) |  |
| CNC(C)(C)Cc1ccccc1 | -1.63% (inactive) |  |
| CCCCC/C=C\C/C=C\C/C=C\C/C=C\CCCC(=O)NCC(=O)O |  | 25.6 µM (active) |

| Structure (SMILES) | activity change, negative = inhibition | Potency |
| --- | --- | --- |
| c1ccc(CN2CCNCC2)cc1 | -4.18% [at 194 µM] (inactive) |  |
| CCC1(c2ccccc2)C(=O)N(COC)C(=O)N(COC)C1=O | 5.63% (inactive) |  |
| CN1CC[C@]23c4c5ccc(O)c4O[C@H]2[C@@H](O)C=C[C@H]3[C@H]1C5 | -2.77% [at 104 µM] (inactive) |  |
| CN1C(=O)NC(=O)C(C)(C2=CCCCC2)C1=O (stereo not drawn) | -0.912% (inactive) |  |
| O=[N+]([O-])O[C@H]1CO[C@H]2[C@@H]1OC[C@H]2O[N+](=O)[O-] | -0.676% (inactive) |  |
| CC(C)C[C@H](CN)CC(=O)O | -9.38% (inactive) |  |
| COc1cccc(C(=O)CCN[C@@H](C)[C@H](O)c2ccccc2)c1 | -3% (inactive) |  |
| O=C1c2ccccc2C(=O)c2ccccc21 | -4.7% [at 25.8 µM] (inactive) |  |
| CCC1(CC)C(=O)C=CNC1=O | -2.01% (inactive) |  |
| CC(Cc1ccccc1)NCCn1cnc2c1c(=O)n(C)c(=O)n2C (stereo not drawn) | 3.04% [at 104 µM] (inactive) |  |
| ClCCN1CCCC1 | -4.84% (inactive) |  |
| CCC(CC)(CNC(=O)CCCO)c1cccc(OC)c1 | -4.03% (inactive) |  |
| COc1c2c(cc3c1OCO3)CCN(C)C2 | 1.39% (inactive) |  |
| CCCCCCC(=O)CCCCCC/C=C/C[C@@H](O)[C@H](O)[C@@](N)(CO)C(=O)O | 3.5% [at 25.8 µM] (inactive) |  |
| [N-]=[N+]=CC(=O)OC[C@H](N)C(=O)O | 2.45% (inactive) |  |
| Nc1nc(N)nc(NC2CC2)n1 | -1.82% (inactive) |  |
| CCN[C@H](C)Cc1cccc(C(F)(F)F)c1 | 1.36% [at 104 µM] (inactive) |  |
| CC(C)(N)Cc1ccccc1Cl | 7.06% (inactive) |  |
| CCCOC(=O)c1cncn1C(C)c1ccccc1 (stereo not drawn) | 2.26% (inactive) |  |
